PubChem BioAssay (NCI)
The panel holds about 83,000 compounds, 20% with a hit somewhere; the sample as a whole holds those more often.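 How to read the values: 0–100, growth inhibition (40 = 60% inhibited); 0, no net growth; -100 to 0, cell death (-40 = 40% of starting cells died; -100 = all dead).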 A number with no mark means an inactive call. Activity calls are given as the source filed them. How the source made its calls: active means growth percent below 10; inactive means the rest.

How the values were obtained:
Assay in all cases: NCI-60 one-dose screen, 48 h (100 = growth as untreated, 0 = no growth, -100 = all killed)
Settings in all cases: 10 µM unless noted
NCI-H23 lung = system: NCI-H23 lung
NCI-H226 lung = system: NCI-H226 lung
NCI-H322M lung = system: NCI-H322M lung
HOP-62 NSCLC = system: HOP-62 NSCLC
NCI-H460 lung = system: NCI-H460 lung
786-0 renal = system: 786-0 renal
MDA-MB-231 breast = system: MDA-MB-231 breast
SF-268 CNS = system: SF-268 CNS
M14 melanoma = system: M14 melanoma
PC-3 prostate = system: PC-3 prostate
UACC-62 melanoma = system: UACC-62 melanoma
SK-MEL-28 melanoma = system: SK-MEL-28 melanoma
SN12C renal = system: SN12C renal
UO-31 renal = system: UO-31 renal
OVCAR-5 ovarian = system: OVCAR-5 ovarian
MDA-MB-435 melanoma = system: MDA-MB-435 melanoma
SW-620 colon = system: SW-620 colon
HCT-116 colon = system: HCT-116 colon
KM12 colon = system: KM12 colon
NCI/ADR-RES ovarian = system: NCI/ADR-RES ovarian

Row | Structure (SMILES) | growth (NCI-H23 lung) [%] | growth (NCI-H226 lung) [%] | growth (NCI-H322M lung) [%] | growth (HOP-62 NSCLC) [%] | growth (NCI-H460 lung) [%] | growth (786-0 renal) [%] | growth (MDA-MB-231 breast) [%] | growth (SF-268 CNS) [%] | growth (M14 melanoma) | growth (PC-3 prostate) [%] | growth (UACC-62 melanoma) [%] | growth (SK-MEL-28 melanoma) [%] | growth (SN12C renal) [%] | growth (UO-31 renal) | growth (OVCAR-5 ovarian) | growth (MDA-MB-435 melanoma) | growth (SW-620 colon) [%] | growth (HCT-116 colon) | growth (KM12 colon) [%] | growth (NCI/ADR-RES ovarian) [%]
1 | CC1(C)N=C(N)N=C(N)N1c1ccc(CCC(=O)Nc2cccc(S(=O)(=O)F)c2)cc1 | 63.8 | 89 | 79 | 82.8 | 27.7 | 58 | 104 | 51.6 | 69.8% | 24.5 | 45.3 | 103 | 46.5 | 85.2% | 91.2% | 35.3% | 52.3 | 41.3% | 75 | –
2 | O=S(=O)(c1ccc(Cl)cc1)C(Cl)(Cl)Cl | 40.6 | 60.8 | 75.2 | 78.5 | 80.4 | 51.8 | 42 | 45.5 | 8.38% (active) | 49.1 | 46.6 | 38.5 | 58.3 | 9.42% (active) | 78.9% | -14.8% (active) | 24.4 | 42.2% | 23.4 | 29
3 | COc1cc2c(cc1OC)CN(C)C(C)C2 (centres undefined) | 101 | 96.8 | 106 | 92 | 106 | 101 | 110 | 96 | 100% | 97.4 | 89.4 | 106 | 94.2 | 93% | 101% | 101% | 100 | 105% | 102 | 101
4 | Nc1ccc(N)c2c1Oc1ccccc1O2 | 85.7 | 84.5 | 97.2 | 95.5 | 117 | 93.2 | 78.5 | 105 | 101% | 88 | 98.6 | 108 | 86.1 | 134% | 89% | 109% | 102 | 95.7% | 97.3 | 94.9
5 | O=C(/C=C/c1ccccc1)N[C@@H](CO)Cc1cnc[nH]1 | 113 | 94 | 101 | 101 | 105 | 103 | 98.9 | 101 | 105% | 97.9 | 110 | 99.4 | 105 | 98.2% | 98.3% | 113% | 106 | 109% | 105 | 98
6 | CNC(=O)Oc1cccc(N(C)C)c1 | 106 | 93.3 | 102 | 101 | 105 | 102 | 93 | 106 | 107% | 97.2 | 100 | 111 | 94.6 | 86.6% | 102% | 97.5% | 104 | 113% | 104 | 107
7 | CC(=O)Oc1ccc(Cl)cc1 | 94.2 | 91.3 | 106 | 87.8 | 101 | 99.5 | 95.8 | 83.6 | 98.6% | 91.3 | 91.9 | 89.5 | 94.6 | 59% | 88.7% | 101% | 89.9 | 95.3% | 86.3 | 99.1
8 | CO[C@@H](c1ccccc1Cl)[C@H](C)OC(N)=O | 93.7 | 96.4 | 95.1 | 96.1 | 105 | 98.7 | 102 | 97.4 | 89.9% | 98.1 | 93.1 | 102 | 106 | 85.7% | 91.5% | 97.8% | 100 | 97.2% | 109 | 103
9 | C[C@]12CC[C@@H]3C4=C(CC[C@H]3[C@@H]1CC[C@@H]2O)CC(=O)CC4 | 98.3 | 94 | 109 | 103 | 105 | 106 | 103 | 99.7 | 107% | 103 | 83.3 | 107 | 99.5 | 92% | -62.7% (active) | 103% | 102 | 102% | 107 | 95.8
10 | Cc1cc(C)nc(C)c1.[Cl][Hg][Cl] | 98.9 | 120 | 91.5 | 102 | 101 | 104 | 118 | 102 | 97.3% | 95.4 | 95 | 94 | 104 | 95.5% | 114% | 83.9% | 105 | 108% | 96.2 | 102
11 | Oc1ccc2c3c1O[C@H]1c4[nH]c5ccccc5c4C[C@@]4(O)C(C2)N(CC2CC2)CC[C@]314 | 90.9 | 94.4 | 94.3 | 95.9 | 107 | 95.2 | 101 | 93.2 | 98.6% | 88.1 | 102 | 105 | 103 | 69.9% | 106% | 100% | 99.9 | 89.8% | 90.7 | 92.1
12 | CC(C)N=C(NC(C)C)N1CC1 | 113 | 108 | 118 | 108 | 116 | 116 | 96.9 | 108 | 128% | 112 | 105 | 106 | 111 | 113% | 106% | 103% | 110 | 111% | 110 | 113
13 | O=CC(Br)C(Br)c1ccccc1 (centres undefined) | 104 | 97.7 | 103 | 107 | 102 | 106 | 96.5 | 95.7 | 91.8% | 94.7 | 87.4 | 93.7 | 86.7 | 74.1% | 98% | 99.3% | 19.5 | 2.83% (active) | 96.1 | 100
14 | O=[N+]([O-])c1ccccc1N1CCNCC1 | 96.4 | 107 | 96 | 89.4 | 109 | 94.1 | 114 | 95.2 | 97.8% | 103 | 95.8 | 104 | 97.1 | 84.6% | 94% | 103% | 104 | 101% | 101 | 93.6
15 | CC(N)Cc1ccc(O)cc1 (centres undefined) | 108 | 99.2 | 95.5 | 111 | 109 | 98.6 | 106 | 99.4 | 99.9% | 98.8 | 105 | 124 | 105 | 79.3% | 104% | 106% | 103 | 100% | 107 | 103
16 | O=c1cc[nH]c(=O)o1 | 105 | 98.4 | 105 | 102 | 106 | 98.7 | 117 | 99.9 | 103% | 98 | 99.4 | 111 | 105 | 93.6% | 109% | 111% | 107 | 98.1% | 103 | 111
17 | O=C(O)c1cccc(CCl)c1 | 108 | 104 | 107 | 108 | 103 | 101 | 113 | 102 | 95.8% | 102 | 108 | 110 | 107 | 90.3% | 102% | 104% | 110 | 96.7% | 96.3 | 103
